From PubChem BioAssay (NCI) come the findings set out here.

SMILES strings stand for the structures. This is part of a sample that, as a whole, favours compounds with a hit. Of some 83,000 tested, about 20% had one in any assay.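 How to read the values: 0–100, growth inhibition (40 = 60% inhibited); 0, no net growth; -100 to 0, cell death (-40 = 40% of starting cells died; -100 = all dead).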 Values without a mark were called inactive. Activity calls are given as the source filed them. The calls were made as follows: active = growth percent below 10; inactive = the rest.

Among the test systems are HCT-15 colon; HT29 colon; SNB-75 CNS; SNB-19 CNS; U251 CNS; PC-3 prostate; SK-MEL-5 melanoma; UACC-62 melanoma; LOX IMVI melanoma; SK-MEL-28 melanoma.
What all share (experiment): NCI-60 one-dose screen, 48 h (100 = growth as untreated, 0 = no growth, -100 = all killed)
What all share (conditions): 10 µM unless noted

Turning to `COc1ccc(Sc2[nH]c(C(C)=O)c3ccccc23)cc1`, the growth in the assay with HCT-15 colon is 53.9%; in the assay on HT29 colon, 47.6%; in the assay on SNB-75 CNS it was 48.1%; with SNB-19 CNS, 67.1%; with U251 CNS, 76%; in the assay with PC-3 prostate, 52.1%. In addition, the growth was 45.1% in the assay on SK-MEL-5 melanoma, 47.1% in the assay with UACC-62 melanoma, 71.9% with LOX IMVI melanoma and 84.1% in the assay with SK-MEL-28 melanoma.

In the case of `C[C@H](Oc1cc(-c2cnn(C3CCNCC3)c2)cnc1N)c1c(Cl)ccc(F)c1Cl`, the growth is 43.2% in the assay with HCT-15 colon; 12.4% in the assay with HT29 colon; 76.3% in the assay on SNB-75 CNS; 65.6% with SNB-19 CNS; 37.6% with U251 CNS; 45.9% in the assay with PC-3 prostate. Moreover, the growth in the assay on SK-MEL-5 melanoma was 59%; with UACC-62 melanoma, 60.2%; in the assay with LOX IMVI melanoma, 8.87% (active); in the assay with SK-MEL-28 melanoma, -46.5% (active).

Consider `C=C1C(=O)O[C@H]2[C@H]1CC/C(COC(=O)c1c[nH]c3ccccc13)=C\CC[C@@]1(C)O[C@@H]21`, for which the growth is -69.5% (active) with HCT-15 colon; -59.8% (active) with HT29 colon; -2.2% (active) in the assay on SNB-75 CNS; -40.3% (active) in the assay on SNB-19 CNS; -81.2% (active) in the assay with U251 CNS; -52.1% (active) with PC-3 prostate. The growth in the assay on SK-MEL-5 melanoma is -98.2% (active); in the assay with UACC-62 melanoma it was -69.1% (active); in the assay on LOX IMVI melanoma, -94.8% (active); in the assay on SK-MEL-28 melanoma it was -63.8% (active).

In the case of `COc1ccc(/C=C/C(=O)Nc2ncnc3nc[nH]c23)cc1`, the growth in the assay on HCT-15 colon was 92.2%; in the assay with HT29 colon it was 96.5%; in the assay with SNB-75 CNS it was 82%; with SNB-19 CNS it was 99.7%; in the assay on U251 CNS it was 99.4%; in the assay with PC-3 prostate, 98.1%. The growth in the assay with SK-MEL-5 melanoma was 94.8%; with UACC-62 melanoma, 81.8%; in the assay with LOX IMVI melanoma it was 101%; with SK-MEL-28 melanoma, 99.4%.

Turning to `NC(=O)c1ccc2nc3c(n2c1)C(=O)C(=O)c1ccccc1-3`, the growth is -63.4% (active) in the assay with HCT-15 colon; -7.62% (active) with HT29 colon; -95% (active) in the assay on SNB-75 CNS; -97.5% (active) with SNB-19 CNS; -98.6% (active) with U251 CNS; -48.3% (active) in the assay with PC-3 prostate. Besides, the growth in the assay on SK-MEL-5 melanoma is -100% (active); in the assay on UACC-62 melanoma it was -94.1% (active); in the assay on LOX IMVI melanoma, -78.4% (active); in the assay with SK-MEL-28 melanoma, -82.2% (active).

`C=CCn1c(SCC(=O)Nc2ccc(C(=O)/C=C/c3cc(OC)c(OC)c(OC)c3)cc2)nnc1-c1ccccc1`: the growth with HCT-15 colon was 61.1%; in the assay with HT29 colon, 49.1%; in the assay with SNB-75 CNS it was 95.2%; in the assay with SNB-19 CNS, 86%; with U251 CNS it was 64.4%; in the assay with PC-3 prostate, 94.1%. Also, the growth in the assay with SK-MEL-5 melanoma is 77.3%; with UACC-62 melanoma, 84.6%; in the assay with LOX IMVI melanoma, 68.7%; in the assay with SK-MEL-28 melanoma, 110%.

`COc1ccc(Cc2nc(C#N)c(N3CCN(c4ccc(F)cc4)CC3)o2)cc1`: the growth with HCT-15 colon is 76%; in the assay with HT29 colon, 79.8%; in the assay on SNB-75 CNS, 65.2%; with SNB-19 CNS, 99.1%; in the assay on U251 CNS, 103%; in the assay on PC-3 prostate it was 85.9%. In addition, the growth in the assay on SK-MEL-5 melanoma is 100%; in the assay on UACC-62 melanoma it was 76.1%; in the assay with LOX IMVI melanoma it was 96.1%; in the assay on SK-MEL-28 melanoma it was 97.9%.

As to `COc1ccc2c(c1)Oc1nc(N)c(C#N)c(N)c1C2Sc1ccc(O)cc1` (stereo not given), the growth in the assay on HCT-15 colon is 65.7%; in the assay on HT29 colon, 102%; with SNB-75 CNS, 89.7%; in the assay on SNB-19 CNS it was 106%; with U251 CNS, 86.5%; with PC-3 prostate, 95.9%. The growth in the assay with SK-MEL-5 melanoma was 90.3%; with UACC-62 melanoma it was 101%; with LOX IMVI melanoma it was 87.4%; with SK-MEL-28 melanoma, 105%.

Turning to `C#C[C@@]1(O)[C@@H](CO)O[C@@H](n2cc(Cl)c3c(N)ccnc32)[C@@H]1O`, the growth in the assay with HCT-15 colon is 50.8%; in the assay with HT29 colon, 38.7%; in the assay on SNB-75 CNS it was 140%; in the assay with SNB-19 CNS it was 89.9%; in the assay with U251 CNS, 16%; in the assay with PC-3 prostate, 36.7%. Moreover, the growth in the assay with SK-MEL-5 melanoma was 70.8%; in the assay with UACC-62 melanoma, 105%; in the assay on LOX IMVI melanoma it was 42%; with SK-MEL-28 melanoma, 100%.

For `C=C1C(=O)O[C@H]2[C@H]1CC/C(COC(=O)CCCCCCCC(=O)OC/C1=C/CC[C@@]3(C)O[C@H]3[C@H]3OC(=O)C(=C)[C@@H]3CC1)=C\CC[C@@]1(C)O[C@@H]21`, the growth in the assay with HCT-15 colon is -4.93% (active); with HT29 colon, -8.08% (active); with SNB-75 CNS, 68%; in the assay with SNB-19 CNS, 55%; in the assay with U251 CNS it was 32.3%; in the assay on PC-3 prostate, 15.2%. Besides, the growth in the assay with SK-MEL-5 melanoma is 17.5%; with UACC-62 melanoma it was -10.2% (active); in the assay on LOX IMVI melanoma it was -51.9% (active); in the assay with SK-MEL-28 melanoma it was 20.7%.

As to `COc1cc(-c2csc(NC(=O)Nc3ccc(Cl)cc3)n2)cc(OC)c1OC`, the growth in the assay with HCT-15 colon was 20.1%; in the assay with HT29 colon, 36.1%; with SNB-75 CNS it was 36.5%; in the assay on SNB-19 CNS, 24.3%; in the assay on U251 CNS it was 25.4%; in the assay with PC-3 prostate, 3.63% (active). Besides, the growth in the assay with SK-MEL-5 melanoma was -37.8% (active); in the assay on UACC-62 melanoma it was -7.54% (active); in the assay with LOX IMVI melanoma it was 24.7%; in the assay with SK-MEL-28 melanoma, 41.1%.

In the case of `CC(=O)Nc1c(C(=O)Nc2ccccc2)sc2nc3c(cc12)C(OC(C)=O)CCC3` (stereo not given), the growth in the assay on HCT-15 colon is 99.7%; in the assay with HT29 colon, 104%; with SNB-75 CNS, 88.2%; in the assay with SNB-19 CNS, 95.8%; with U251 CNS, 94.8%; in the assay with PC-3 prostate it was 89%. The growth in the assay on SK-MEL-5 melanoma was 82.5%; with UACC-62 melanoma, 59%; in the assay with LOX IMVI melanoma, 92.2%; in the assay with SK-MEL-28 melanoma, 88.9%.

For `COc1ccc(/C=C(/C(=O)N2CCCC2)c2cc(OC)c(OC)c(OC)c2)cc1`, the growth with HCT-15 colon was 39.6%; in the assay with HT29 colon, 11.6%; with SNB-75 CNS it was 32%; with SNB-19 CNS it was 46.8%; with U251 CNS it was 25.1%; in the assay on PC-3 prostate it was 26.3%. Moreover, the growth in the assay on SK-MEL-5 melanoma was 15%; with UACC-62 melanoma it was 44.1%; in the assay on LOX IMVI melanoma, 54.2%; in the assay on SK-MEL-28 melanoma, 73.9%.
